# Several values for one entry are separate records, joined by “and”; a condition that tells them apart may be missing. Identical values can stand only once. Inconclusive results are not listed. A structure can be active in one record and inactive in another. Activity calls are given as the source filed them. Rule for the calls: active = hit-call score of the fitted dose curve at least 0.9, where 1 is the maximum; inconclusive = response in the unintended direction; inactive = score below 0.9.
# Legend:
# [1] = ACEA_ER_AUC_viability: ACEA Biosciences xCELLigence Real-Time Cell Analysis on Estrogen Receptor Agonism for Viability (AID 2283782);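 note: continuous compound exposure with impedance area under curve over 80 h; hit means loss of impedance signal meaning reduced cell growth or viability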
# In short: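 T47D cells preconditioned in phenol red-free RPMI with charcoal-stripped FBS, then dosed with 8-point 1:4 series from 100 uM (up to 0.5% DMSO). Impedance monitored up to ~80 h; area-under-curve loss versus DMSO taken as viability.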
# [2] = STM_H9_NormalizedViability: Cytotoxicity Assessment at 120 hours in the Stemina devTOX quickPredict H9 human embryonic stem cell (hESC)-based Assay (AID 2283784)
# In short: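 Pluripotent H9 hESCs were exposed, with chemical and media replaced every 24 h. Viability was read by CellTiter-Fluor fluorescence, background-corrected and normalized to the 0.1% DMSO neutral control per plate. Loss of signal was fitted.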
# AR (gene 367) [3] = molecular target: AR (gene 367) (UniProt P10275); experiment: ACEA_AR_agonist_80hr: ACEA Biosciences xCELLigence Real-Time Cell Analysis on Androgen Receptor Agonism for Proliferation (AID 2283783);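 note: hits increase impedance growth signal above DMSO baseline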
# In short: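 Proliferation of 22Rv1 prostate cancer cells tracked by electrical impedance, endpoint taken at 80 hours after dosing. Eight-point 1:4 dilutions from 100 uM maximum final, duplicate; testosterone and MG132 as positive controls, assay media as negative.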
# AR (gene 367) [4] = molecular target: AR (gene 367) (UniProt P10275); experiment: ACEA_AR_antagonist_80hr: ACEA Biosciences xCELLigence Real-Time Cell Analysis on Androgen Receptor Antagonism for Proliferation (AID 2283787);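 note: 22Rv1 human prostate cancer cells with growth followed by electrical impedance; hits lower the impedance growth signal relative to DMSO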
# In short: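 22Rv1 cells in assay medium, growth tracked by electrical impedance; compounds eight-point 1:4 dilutions from 100 uM final, duplicate plates. Endpoint at 80 h; loss of signal versus DMSO.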
# [5] = ATG_M_06_XSP2: Attagene TRANS-FACTORIAL Multi-Species (XSP2) HepG2 Assay for M06 Transcription Factor (Internal Marker) (AID 2283811);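 note: hits are increases in signal above the DMSO baseline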
# In short: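 HepG2 cells transiently transfected with GAL4-UAS multiple reporter units, medium containing 3 nM 6-alpha-fluorotestosterone and 1.5 nM norgestrel; reporter mRNA measured 24 hours post-dosing by RT-PCR and capillary electrophoresis. Internal background marker, gain of signal vs DMSO.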
# [6] = test system: turtle Estrogen Receptor (ERa), gene 101933533; experiment: ATG_trERa_XSP2: Attagene TRANS-FACTORIAL Multi-Species (XSP2) HepG2 Assay for turtle Estrogen Receptor (ERa) (AID 2283812);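 note: human HepG2 liver cells transiently expressing turtle ERa-Gal4 chimeric receptor; actives raise reporter signal above DMSO so AC50 reflects agonist activity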
# In short: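 HepG2 cells transiently transfected with GAL4-UAS reporter units expressing turtle ERa-Gal4 chimera. Reporter mRNA measured after 24 h dosing by RT-PCR, fluorescent labelling and capillary electrophoresis; gain of signal fitted versus DMSO.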
# [7] = molecular target: Estrogen receptor beta (Homo sapiens) (UniProt Q92731); experiment: ATG_hERb_XSP2: Attagene TRANS-FACTORIAL Multi-Species (XSP2) HepG2 Assay for human Estrogen Receptor (ERb) (AID 2283813);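 note: actives raise reporter mRNA above DMSO so AC50 reflects agonist induction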
# In short: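 HepG2 cells transiently transfected with GAL4-UAS reporter units and chimeric human ERb-Gal4, 24 h exposure. Reporter mRNA quantified by RT-PCR with FAM labelling, HpaI digestion and capillary electrophoresis; gain of signal versus DMSO.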
# [8] = molecular target: GAL4 Transcription Factor (Internal Marker), GAL4 (gene 855828) (UniProt P04386); experiment: ATG_GAL4_XSP2: Attagene TRANS-FACTORIAL Multi-Species (XSP2) HepG2 Assay for GAL4 Transcription Factor (Internal Marker) (AID 2283814);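 note: GAL4 reporter mRNA background control in MRTU transfected cells not a receptor target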
# In short: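 HepG2 cells transiently transfected with GAL4-UAS reporter units, stimulated with 3 nM 6-alpha-fluorotestosterone plus 1.5 nM norgestrel, dosed 24 h. Reporter mRNA by RT-PCR/capillary electrophoresis; gain-of-signal fit versus DMSO, background control.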
# Sequence of AR (gene 367) (P10275 whole entry, looked up): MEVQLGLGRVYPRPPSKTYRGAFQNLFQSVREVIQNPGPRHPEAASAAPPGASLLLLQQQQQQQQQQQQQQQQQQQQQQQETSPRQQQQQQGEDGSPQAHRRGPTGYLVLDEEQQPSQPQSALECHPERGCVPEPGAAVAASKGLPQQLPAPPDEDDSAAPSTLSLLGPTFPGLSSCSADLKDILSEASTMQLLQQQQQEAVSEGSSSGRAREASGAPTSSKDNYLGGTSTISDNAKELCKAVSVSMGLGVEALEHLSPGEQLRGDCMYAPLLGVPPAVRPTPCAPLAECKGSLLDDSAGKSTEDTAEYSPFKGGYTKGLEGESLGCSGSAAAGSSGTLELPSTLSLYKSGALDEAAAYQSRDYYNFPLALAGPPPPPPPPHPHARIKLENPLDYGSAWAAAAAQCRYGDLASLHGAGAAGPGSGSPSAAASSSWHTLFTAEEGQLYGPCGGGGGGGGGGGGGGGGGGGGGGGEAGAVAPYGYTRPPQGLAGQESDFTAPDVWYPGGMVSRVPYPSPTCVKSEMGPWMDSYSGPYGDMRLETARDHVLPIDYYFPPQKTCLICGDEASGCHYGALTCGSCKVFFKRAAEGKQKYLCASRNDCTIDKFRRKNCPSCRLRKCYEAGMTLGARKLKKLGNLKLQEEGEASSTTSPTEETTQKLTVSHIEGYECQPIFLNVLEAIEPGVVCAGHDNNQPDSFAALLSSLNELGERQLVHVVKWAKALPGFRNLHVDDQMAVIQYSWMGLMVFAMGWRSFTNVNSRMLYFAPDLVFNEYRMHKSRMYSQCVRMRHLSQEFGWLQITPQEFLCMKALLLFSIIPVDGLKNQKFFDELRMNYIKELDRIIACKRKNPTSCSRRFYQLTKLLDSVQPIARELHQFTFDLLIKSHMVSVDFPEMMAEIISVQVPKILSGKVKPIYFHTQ
# Sequence of Estrogen receptor beta (Homo sapiens) (Q92731 whole entry, looked up, the tested form may be a part): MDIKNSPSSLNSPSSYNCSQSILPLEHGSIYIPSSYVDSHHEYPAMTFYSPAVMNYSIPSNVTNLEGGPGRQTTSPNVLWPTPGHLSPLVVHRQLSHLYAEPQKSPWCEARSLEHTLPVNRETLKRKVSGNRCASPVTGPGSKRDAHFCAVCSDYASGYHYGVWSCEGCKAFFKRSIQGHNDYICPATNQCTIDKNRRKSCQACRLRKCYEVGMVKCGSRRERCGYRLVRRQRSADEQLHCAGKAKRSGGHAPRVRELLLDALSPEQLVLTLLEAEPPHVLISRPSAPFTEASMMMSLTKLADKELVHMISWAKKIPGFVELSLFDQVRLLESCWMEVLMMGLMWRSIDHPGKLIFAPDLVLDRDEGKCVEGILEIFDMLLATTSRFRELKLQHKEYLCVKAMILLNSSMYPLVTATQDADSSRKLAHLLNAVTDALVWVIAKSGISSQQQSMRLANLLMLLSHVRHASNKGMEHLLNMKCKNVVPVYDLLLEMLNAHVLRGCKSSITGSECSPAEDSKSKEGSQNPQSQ
# Sequence of GAL4 Transcription Factor (Internal Marker), GAL4 (gene 855828) (P04386 whole entry, looked up, the tested form may be a part): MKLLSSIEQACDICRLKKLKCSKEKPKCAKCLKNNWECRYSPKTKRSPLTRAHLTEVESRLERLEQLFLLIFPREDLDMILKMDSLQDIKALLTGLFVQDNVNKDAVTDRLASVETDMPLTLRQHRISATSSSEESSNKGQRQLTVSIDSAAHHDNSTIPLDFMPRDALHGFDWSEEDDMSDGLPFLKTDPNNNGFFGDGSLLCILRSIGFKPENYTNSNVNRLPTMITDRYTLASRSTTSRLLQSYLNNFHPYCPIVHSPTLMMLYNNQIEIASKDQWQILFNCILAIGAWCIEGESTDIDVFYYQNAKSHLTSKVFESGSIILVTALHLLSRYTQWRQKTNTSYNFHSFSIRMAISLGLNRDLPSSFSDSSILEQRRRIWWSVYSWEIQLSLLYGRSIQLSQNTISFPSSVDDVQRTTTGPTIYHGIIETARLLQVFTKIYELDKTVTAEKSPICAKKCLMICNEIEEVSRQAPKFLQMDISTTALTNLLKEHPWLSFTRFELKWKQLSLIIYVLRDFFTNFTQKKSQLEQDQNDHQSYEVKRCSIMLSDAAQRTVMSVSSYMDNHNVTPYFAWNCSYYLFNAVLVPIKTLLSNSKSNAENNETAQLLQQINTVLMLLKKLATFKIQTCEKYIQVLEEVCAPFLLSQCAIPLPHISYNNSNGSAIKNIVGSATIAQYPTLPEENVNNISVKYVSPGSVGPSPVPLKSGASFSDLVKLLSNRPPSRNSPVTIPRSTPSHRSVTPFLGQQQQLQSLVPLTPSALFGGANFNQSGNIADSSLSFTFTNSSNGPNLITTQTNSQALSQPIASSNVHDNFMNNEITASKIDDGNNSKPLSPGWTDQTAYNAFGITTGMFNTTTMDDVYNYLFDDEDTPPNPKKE
smiles,measurement,setting,value
CN(C)C(=S)SC(=S)N(C)C,AC50,[1],90.3 µM (active)
Cc1cc(CCC(=O)OCCOCCOCCOC(=O)CCc2cc(C)c(O)c(C(C)(C)C)c2)cc(C(C)(C)C)c1O,outcome,[1],inactive
CS(=O)(=O)OCCCCOS(C)(=O)=O,outcome,[1],inactive
same,AC50,[2],23.6 µM (active)
CCCCCCCCSCCO,outcome,AR (gene 367) [3],inactive
same,outcome,AR (gene 367) [4],inactive
OCc1cccc(Oc2ccccc2)c1,outcome,AR (gene 367) [3],inactive
same,outcome,[5],inactive
same,AC50,[6],17.1 µM (active) and 11.5 µM (active)
same,AC50,[7],26.9 µM (active) and 8.78 µM (active)
same,outcome,[8],inactive
CC(=O)O[C@@H]1CC2CCC1(C)C2(C)C (some centres undefined),outcome,[1],inactive
same,outcome,AR (gene 367) [4],inactive
Cc1ccc(S(=O)(=O)Oc2ccc(N=Nc3ccc(-c4ccc(N=Nc5c(O)ccc6cc(S(=O)(=O)O)cc(S(=O)(=O)O)c56)c(C)c4)cc3C)cc2)cc1,outcome,[1],inactive
same,AC50,AR (gene 367) [4],5.11 µM (active)
CCc1cc(Cc2cc(CC)cc(C(C)(C)C)c2O)c(O)c(C(C)(C)C)c1,AC50,[1],11.7 µM (active)
same,AC50,AR (gene 367) [4],24.1 µM (active)
CCOC(=O)[C@@H](C)Oc1ccc(Oc2nc3ccc(Cl)cc3o2)cc1,AC50,AR (gene 367) [4],3.55 µM (active)
C[C@H]1O[C@@H](O[C@H]2[C@@H](O)C[C@H](O[C@H]3[C@@H](O)C[C@H](O[C@H]4CC[C@@]5(C)[C@H](CC[C@@H]6[C@@H]5C[C@@H](O)[C@]5(C)[C@@H](C7=CC(=O)OC7)CC[C@]65O)C4)O[C@@H]3C)O[C@@H]2C)C[C@H](O)[C@@H]1O,AC50,[1],0.0803 µM (active)
same,outcome,AR (gene 367) [3],inactive
same,AC50,AR (gene 367) [4],0.00928 µM (active)
Oc1ccc2cc(SSc3ccc4cc(O)ccc4c3)ccc2c1,AC50,[1],87.1 µM (active)
same,outcome,[5],inactive
same,AC50,[6],1.07 µM (active)
same,outcome,[6],inactive
COC(=O)c1ccc(OC)cc1,outcome,[1],inactive
Nc1ccc(N)c2c1C(=O)c1ccccc1C2=O,outcome,[1],inactive
same,AC50,AR (gene 367) [4],16.6 µM (active)
O=c1c(O)c(-c2ccc(O)cc2)oc2cc(O)cc(O)c12,outcome,[5],inactive
same,AC50,[6],2.27 µM (active) and 1.08 µM (active)
CC(=O)O[C@H]1C[C@@H]2CC[C@@]1(C)C2(C)C,outcome,[1],inactive
same,outcome,AR (gene 367) [3],inactive
same,outcome,AR (gene 367) [4],inactive
Cc1ncc[nH]1,outcome,[1],inactive
CC(C)CC(C)CC(O)CC(C)C (centres undefined),outcome,[1],inactive
CCCC(C)=O,outcome,[1],inactive
CCOC(=O)c1ccc(N)cc1,outcome,[1],inactive
CC(C=O)Cc1ccc(C(C)(C)C)cc1 (centres undefined),outcome,AR (gene 367) [4],inactive
NCC1CCCC(CN)C1 (centres undefined),outcome,[1],inactive
Clc1ccc(C(c2ccccc2Cl)C(Cl)Cl)cc1 (centres undefined),AC50,[1],29.2 µM (active)
same,outcome,[5],inactive
same,AC50,[6],1.29 µM (active) and 8.5 µM (active)
same,AC50,[7],3.01 µM (active) and 5.58 µM (active)
O=C1OC2(c3ccccc31)c1ccc(O)c(Br)c1Oc1c2ccc(O)c1Br,outcome,[1],inactive

# — PubChem BioAssay (EPA / NIEHS)
